Here are results for 26 compounds from PubChem BioAssay (NCATS).

Values joined by “and” are separate entries in the source; they are usually repeats but may differ in a detail not shown here. Equal values may be shown once. Values without a mark were called inactive. Results filed as inconclusive are left out. Active and inactive are the calls of the source. Unless noted, the call rests on the fitted dose curve; in most records, active means well fitted curve in either direction with a large enough effect (not every such curve was filed as active); inconclusive means small, poorly fitted or top-dose-only effect, or another doubt; inactive means flat fitted curve, though single readings scatter.

Assay [1] in a line: Stat Signaling Pathway (AID 446).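 Further: ME-180 cervical cancer cells given 40 pM IL-6 alongside compound; SIE-controlled beta-lactamase reporter measured as 460/530 nm FRET emission ratio; on the % scale 0 is the no-effect control and ±100 the full control effect.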 Conditions: ME-180 (cervical carcinoma) SIE beta-lactamase reporter, IL-6 stimulated, 5 h; series mostly up to 17.2 µM. The method, boiled down: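 IL-6/STAT signaling read in ME-180 cells via an SIE beta-lactamase reporter. Stimulus was 40 pM IL-6 (its AC50) for 5 hrs, so both activation and inhibition register.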
In assay [2] the target is Glucocorticoid receptor (Homo sapiens) (UniProt P04150). The assay can be described thus: GR-GFP Redistribution (AID 450;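 active means compounds whose dose series gives a full or clear partial fitted curve of increased nuclear translocation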; further: potency means the concentration at half of the fitted maximal effect). As to conditions: U2OS GR-GFP nuclear translocation, laser cytometry, 2 h.
Assay [3] shares this target. The assay is described as follows: GR-EFC Redistribution (AID 451; calls by dose curve; further: potency means the concentration at half of the fitted maximal effect). Conditions: CHO-K1 GR-EFC translocation, beta-gal luminescence, 2 h. The method, boiled down: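 CHO-K1 cells expressing nuclear EA and GR-ED fragments of b-gal; compounds titrated up to 46 uM final, 2 h at 37 C. GR nuclear translocation read as complemented b-gal luminescence after 1 h RT detection.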

In assay [4] the target is Mitogen-activated protein kinase 10 (Mus musculus) (UniProt Q61831). The assay is described as follows: JNK3 AlphaScreen Assay (AID 530).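 Further: kinase came from lysate of stimulated human HepG2 cells; signal reports phosphorylation of biotinylated GST-cJun 1-79 at Ser73 with 10 µM ATP; on the % scale 0 is the no-effect control and ±100 the full control effect.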 Conditions: JNK3 lysate, c-Jun phosphorylation; series mostly up to 57.1 µM. Summed up:
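Pre-activated (IL-1β/TNFα) JNK3 in HepG2 lysates phosphorylates biotin-GST-cJun(1-79), 10 uM ATP; anti-phospho-cJun(Ser73) AlphaScreen read at room temperature, pH 7.6 Tris buffer. Compounds pre-incubated 15 min as titrations.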

Assay [5] in a line: Cell Viability - H-4-II-E (AID 543; active means well fitted cell-killing curve with a large enough effect;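 further: potency means the concentration at half of the fitted maximal effect; cells exposed to compound for 40 hours; nearly all actives have a fitted effect of over 35% in size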). As to conditions: H-4-II-E rat hepatoma viability; series mostly up to 92.2 µM. Summed up: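 Rat hepatoma H-4-II-E cells, 1500 per well, treated 40 h at 37 °C in complete medium. Cellular ATP read by CellTiter-Glo luminescence; AC50 from Hill fits of concentration-response.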
Assay [6] can be described thus: Cell Viability - Renal Proximal Tubule (AID 545; active means well fitted cell-killing curve with a large enough effect;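 further: cells exposed to compound for 40 hours; 0% = DMSO only and -100% = 100 µM tamoxifen; nearly all actives have a fitted effect of over 40% in size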). Conditions: renal proximal tubule cells viability, primary cells of rat origin; activity change, negative = cytotoxicity: at 91.7 µM (top of the series). The method, boiled down: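 Cytotoxicity is scored as a concentration-dependent drop in cellular ATP in primary rat renal proximal tubule cells exposed for 40 hr. AC50 derives from Hill modelling.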

A short description of assay [7]: Cell Viability - Mesenchymal (AID 546; active means well fitted cell-killing curve with a large enough effect;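 further: potency means the concentration at half of the fitted maximal effect; cells exposed to compound for 40 hours before reading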). As to conditions: mesenchymal cells viability, qHTS; activity change, negative = cytotoxicity: at 91.7 µM (top of the series). Summed up: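 Human kidney mesenchymal cells from normal renal glomeruli, 1000 cells/well, rested 5 hr at 37 °C, then treated 40 hr at 37 °C in complete medium. Cellular ATP read by CellTiter-Glo luminescence; AC50 from Hill-equation fits.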

In assay [8] the target is 3',5'-cyclic-AMP phosphodiesterase 4B (Homo sapiens) (UniProt Q07343). The assay is described as follows: qHTS Assay for Inhibitors of PDE-IV (AID 607; active means well fitted activation curve with a large enough effect in the main read-out, with a control signal flat, not every such curve was filed as active; further: % of control where 0% means no effect). Conditions: HEK293 ACTOne CNG channel cells, membrane potential fluorescence; series mostly up to 22.9 µM. Summed up:
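Live HEK293 cells with a modified cyclic nucleotide-gated (CNG) channel report intracellular cAMP via membrane-potential dye fluorescence (ex 535/em 590 nm). Endogenous PDE-IV was targeted. Compounds were tested at up to 22.9 uM final; RO 20-1724 100 uM served as control.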

Glucocorticoid receptor (Homo sapiens), sequence (P04150 whole entry, looked up, the tested form may be a part): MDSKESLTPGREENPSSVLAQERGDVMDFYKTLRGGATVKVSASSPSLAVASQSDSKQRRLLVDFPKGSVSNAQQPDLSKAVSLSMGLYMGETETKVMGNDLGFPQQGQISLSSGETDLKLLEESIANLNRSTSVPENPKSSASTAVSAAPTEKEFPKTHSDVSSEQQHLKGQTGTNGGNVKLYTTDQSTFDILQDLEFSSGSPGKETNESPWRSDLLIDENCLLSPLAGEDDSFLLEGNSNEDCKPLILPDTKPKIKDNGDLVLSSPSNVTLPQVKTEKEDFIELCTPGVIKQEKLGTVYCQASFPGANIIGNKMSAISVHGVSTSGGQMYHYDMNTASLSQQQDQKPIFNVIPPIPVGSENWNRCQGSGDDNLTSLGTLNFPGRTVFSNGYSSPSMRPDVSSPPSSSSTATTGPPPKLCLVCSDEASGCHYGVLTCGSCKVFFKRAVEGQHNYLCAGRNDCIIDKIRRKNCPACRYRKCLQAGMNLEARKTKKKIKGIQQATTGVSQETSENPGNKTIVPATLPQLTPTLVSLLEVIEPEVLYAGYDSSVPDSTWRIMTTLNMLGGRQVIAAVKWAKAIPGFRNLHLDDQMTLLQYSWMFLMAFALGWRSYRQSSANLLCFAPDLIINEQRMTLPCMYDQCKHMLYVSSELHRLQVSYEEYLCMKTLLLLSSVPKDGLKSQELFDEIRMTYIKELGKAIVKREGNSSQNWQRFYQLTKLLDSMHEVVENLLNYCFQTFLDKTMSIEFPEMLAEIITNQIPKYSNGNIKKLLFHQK
3',5'-cyclic-AMP phosphodiesterase 4B (Homo sapiens), sequence (Q07343 whole entry, looked up): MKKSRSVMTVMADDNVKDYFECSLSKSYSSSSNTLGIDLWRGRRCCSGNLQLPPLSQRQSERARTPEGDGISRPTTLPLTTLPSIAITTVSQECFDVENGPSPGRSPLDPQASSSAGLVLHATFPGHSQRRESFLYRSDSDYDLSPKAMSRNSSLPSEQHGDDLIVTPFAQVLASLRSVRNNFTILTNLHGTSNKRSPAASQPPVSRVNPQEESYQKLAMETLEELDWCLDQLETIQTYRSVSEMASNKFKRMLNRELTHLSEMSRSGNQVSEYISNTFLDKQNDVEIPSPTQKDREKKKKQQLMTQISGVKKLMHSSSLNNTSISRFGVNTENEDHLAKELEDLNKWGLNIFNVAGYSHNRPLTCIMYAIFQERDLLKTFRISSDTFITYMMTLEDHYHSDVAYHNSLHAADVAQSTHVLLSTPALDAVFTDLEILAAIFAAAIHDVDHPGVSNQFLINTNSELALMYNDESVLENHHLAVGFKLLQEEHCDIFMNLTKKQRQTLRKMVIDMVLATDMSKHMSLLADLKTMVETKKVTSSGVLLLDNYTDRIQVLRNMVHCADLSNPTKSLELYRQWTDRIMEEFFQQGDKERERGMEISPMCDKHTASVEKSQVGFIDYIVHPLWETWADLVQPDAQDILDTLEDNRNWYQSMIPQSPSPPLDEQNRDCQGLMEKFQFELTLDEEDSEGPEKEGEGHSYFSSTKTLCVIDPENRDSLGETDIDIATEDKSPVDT

For the compound `Nc1nc(N)c2nc(-c3ccccc3)c(N)nc2n1`, the compound was classed as inactive in assay [1]. Also, the Potency in assay [2] was > 46 µM and > 20.6 µM; in assay [3] it was > 46 µM and > 20.6 µM; in assay [5] it was 316 nM (active); in assay [7], 25.1 µM (active). Moreover, the Potency result in assay [4] and in assay [8] was “inactive” each time. Besides, the activity change, negative = cytotoxicity in assay [6] was -93% (active).

Take `COc1ccc(CCN(C)CCCC(C#N)(c2cc(OC)c(OC)c(OC)c2)C(C)C)cc1OC` (stereo not given): the compound was classed as inactive in assay [1]. In assay [2], the Potency was above 20.6 µM.

In the case of `Cc1ccc(Cl)c(Nc2ccccc2C(=O)O)c1Cl`, in assay [1], the compound was classed as inactive. Moreover, the Potency in assay [2] is > 46 µM and > 20.6 µM; in assay [3], > 46 µM and > 20.6 µM. Also, the Potency result in assay [4] is “inactive”.

As to `COCCCC/C(=N\OCCN)c1ccc(C(F)(F)F)cc1`, the result in assay [1] was inactive. Moreover, the Potency in assay [2] is above 20.6 µM.

As to `OC(CCN1CCCCC1)(c1ccccc1)C1CCCCC1` (stereo not given), the result in assay [1] was inactive.

For the compound `Fc1ccc(C(c2ccc(F)cc2)N2CCN(C/C=C/c3ccccc3)CC2)cc1`, the compound was classed as inactive in assay [1]. The Potency in assay [2] was above 20.6 µM.

Consider `COCCc1ccc(OCC(O)CNC(C)C)cc1` (stereo not given), for which the compound was called inactive in assay [1]. Further, the Potency in assay [2] was above 20.6 µM.

On to `C=CCc1ccccc1OCC(O)CNC(C)C` (stereo not given), for which, in assay [1], the compound was classed as inactive.

As to `C(=C\c1ccccc1)/CN1CCN(C(c2ccccc2)c2ccccc2)CC1`, in assay [1], the call was inactive.

As for `CCN(CC)CCOCCOC(=O)C1(c2ccccc2)CCCC1`, the result in assay [1] was inactive. The Potency in assay [2] was > 46 µM and > 20.6 µM; in assay [3] it was > 46 µM and > 20.6 µM. Also, the Potency result in assay [4] and in assay [8] was “inactive” each time.

For the compound `CCOC(=O)C1=C(C)NC(C)=C(C(=O)OC)C1c1cccc(Cl)c1Cl` (stereo not given), the compound was called inactive in assay [1]. The Potency in assay [2] was above 20.6 µM.

Regarding `NC(N)=NC(=O)Cc1c(Cl)cccc1Cl`, the compound was classed as inactive in assay [1]. In addition, the Potency in assay [2] was > 46 µM and > 20.6 µM; in assay [3], > 46 µM and > 20.6 µM. Further, the Potency entry in assay [4] and in assay [8] was “inactive” each time.

With `CCn1nc(C(=O)O)c(=O)c2cc3c(cc21)OCO3`, in assay [1], the result was inactive. For the same compound, the Potency is > 46 µM and > 20.6 µM in assay [2]; > 46 µM and > 20.6 µM in assay [3]. The Potency result in assay [4] and in assay [8] was “inactive” throughout.

Consider `C[N+](C)(C)CCOC(=O)CCC(=O)OCC[N+](C)(C)C`, for which the compound was classed as inactive in assay [1]. Moreover, the Potency in assay [2] and in assay [3] was above 46 µM each time. Besides, the Potency entry in assay [4] and in assay [8] was “inactive” each time.

In the case of `C[N+](C)(C)CCCCCCCCCC[N+](C)(C)C`, the outcome in assay [1] was inactive. Further, the Potency in assay [2] was > 46 µM and > 20.6 µM; in assay [3], > 46 µM and > 20.6 µM. Further, the Potency entry in assay [4] and in assay [8] was “inactive” each time.

For the compound `CN(C)CCCN1c2ccccc2Sc2ccc(C(F)(F)F)cc21`, the result in assay [1] was inactive. Moreover, the Potency in assay [2] was > 46 µM and > 20.6 µM; in assay [3], > 46 µM and > 20.6 µM. The Potency entry in assay [4] and in assay [8] was “inactive” throughout.

In the case of `CCCC(C(=O)OCCN(CC)CC)(c1ccccc1)c1ccccc1`, the result in assay [1] was inactive. Moreover, the Potency in assay [2] was > 46 µM and > 20.6 µM; in assay [3], > 46 µM and > 20.6 µM. In addition, the Potency entry in assay [4] and in assay [8] was “inactive” throughout.

As for `CN(C)C(=O)Oc1cccc([N+](C)(C)C)c1`, in assay [1], the outcome was inactive. The Potency was > 46 µM and > 20.6 µM in assay [2]; > 46 µM and > 20.6 µM in assay [3]. For the same compound, the Potency result in assay [4] and in assay [8] was “inactive” in each case.

With `CN(C)CCOC(=O)COc1ccc(Cl)cc1`, in assay [1], the outcome was inactive. Besides, the Potency in assay [2] was > 46 µM and > 20.6 µM; in assay [3], > 46 µM and > 20.6 µM. Also, the Potency result in assay [4] and in assay [8] was “inactive” in each case.

Regarding `CC(C)(Oc1ccc(CCNC(=O)c2ccc(Cl)cc2)cc1)C(=O)O`, the outcome in assay [1] was inactive. In addition, the Potency in assay [2] and in assay [3] was above 20.6 µM in each case. For the same compound, the Potency entry in assay [4] and in assay [8] was “inactive” each time.

Consider `CCO/C([O-])=N/c1c[n+](N2CCOCC2)no1`, for which the compound was called inactive in assay [1]. For the same compound, the Potency in assay [2] was > 46 µM and > 20.6 µM; in assay [3] it was > 46 µM and > 20.6 µM. In addition, the Potency entry in assay [4] and in assay [8] was “inactive” each time.

For the compound `CN/C(=C\[N+](=O)[O-])NCCSCc1ccc(CN(C)C)o1`, in assay [1], the outcome was inactive. The Potency in assay [2] is > 46 µM and > 20.6 µM; in assay [3] it was > 46 µM and > 20.6 µM. Besides, the Potency entry in assay [4] and in assay [8] was “inactive” throughout.

For the compound `O=C(CCNNC(=O)c1ccncc1)NCc1ccccc1`, the outcome in assay [1] was inactive. Besides, the Potency in assay [2] is > 46 µM and > 20.6 µM; in assay [3], > 46 µM and > 20.6 µM. Also, the Potency entry in assay [4] and in assay [8] was “inactive” in each case.

On to `CN(C(=O)CCCOc1ccc2[nH]c(=O)ccc2c1)C1CCCCC1`, for which the compound was called inactive in assay [1]. In addition, the Potency in assay [2] and in assay [3] was above 46 µM each time. For the same compound, the Potency entry in assay [4] and in assay [8] was “inactive” in each case.

With `CN1CCN(CC(=O)N2c3ccccc3C(=O)Nc3cccnc32)CC1`, the compound was classed as inactive in assay [1]. The Potency is > 46 µM and > 20.6 µM in assay [2]; > 46 µM and > 20.6 µM in assay [3]. Further, the Potency entry in assay [4] and in assay [8] was “inactive” each time.

`CC(C)NNC(=O)c1ccncc1`: the call in assay [1] was inactive. The Potency in assay [2] is > 46 µM and > 20.6 µM; in assay [3], > 46 µM and > 20.6 µM. The Potency entry in assay [4] and in assay [8] was “inactive” in each case.
